# Screening data as filed in PubChem BioAssay.
# The entries come from a sample that favours hits as a whole.
# mHTT-CaM PPI inh: mutant huntingtin-calmodulin interaction inhibitors – biochemical, AlphaScreen, primary screen; P42858; inhibition, % at 15 µM; AlphaScreen His-mHTT/GST-CaM binding, luminescence; AID 1671202, 2021; 190,000 tested, 3.6% active;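 note: 0% = both proteins with DMSO and 100% = one protein alone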
# Target sequence (P42858 whole entry, looked up, stated change not applied): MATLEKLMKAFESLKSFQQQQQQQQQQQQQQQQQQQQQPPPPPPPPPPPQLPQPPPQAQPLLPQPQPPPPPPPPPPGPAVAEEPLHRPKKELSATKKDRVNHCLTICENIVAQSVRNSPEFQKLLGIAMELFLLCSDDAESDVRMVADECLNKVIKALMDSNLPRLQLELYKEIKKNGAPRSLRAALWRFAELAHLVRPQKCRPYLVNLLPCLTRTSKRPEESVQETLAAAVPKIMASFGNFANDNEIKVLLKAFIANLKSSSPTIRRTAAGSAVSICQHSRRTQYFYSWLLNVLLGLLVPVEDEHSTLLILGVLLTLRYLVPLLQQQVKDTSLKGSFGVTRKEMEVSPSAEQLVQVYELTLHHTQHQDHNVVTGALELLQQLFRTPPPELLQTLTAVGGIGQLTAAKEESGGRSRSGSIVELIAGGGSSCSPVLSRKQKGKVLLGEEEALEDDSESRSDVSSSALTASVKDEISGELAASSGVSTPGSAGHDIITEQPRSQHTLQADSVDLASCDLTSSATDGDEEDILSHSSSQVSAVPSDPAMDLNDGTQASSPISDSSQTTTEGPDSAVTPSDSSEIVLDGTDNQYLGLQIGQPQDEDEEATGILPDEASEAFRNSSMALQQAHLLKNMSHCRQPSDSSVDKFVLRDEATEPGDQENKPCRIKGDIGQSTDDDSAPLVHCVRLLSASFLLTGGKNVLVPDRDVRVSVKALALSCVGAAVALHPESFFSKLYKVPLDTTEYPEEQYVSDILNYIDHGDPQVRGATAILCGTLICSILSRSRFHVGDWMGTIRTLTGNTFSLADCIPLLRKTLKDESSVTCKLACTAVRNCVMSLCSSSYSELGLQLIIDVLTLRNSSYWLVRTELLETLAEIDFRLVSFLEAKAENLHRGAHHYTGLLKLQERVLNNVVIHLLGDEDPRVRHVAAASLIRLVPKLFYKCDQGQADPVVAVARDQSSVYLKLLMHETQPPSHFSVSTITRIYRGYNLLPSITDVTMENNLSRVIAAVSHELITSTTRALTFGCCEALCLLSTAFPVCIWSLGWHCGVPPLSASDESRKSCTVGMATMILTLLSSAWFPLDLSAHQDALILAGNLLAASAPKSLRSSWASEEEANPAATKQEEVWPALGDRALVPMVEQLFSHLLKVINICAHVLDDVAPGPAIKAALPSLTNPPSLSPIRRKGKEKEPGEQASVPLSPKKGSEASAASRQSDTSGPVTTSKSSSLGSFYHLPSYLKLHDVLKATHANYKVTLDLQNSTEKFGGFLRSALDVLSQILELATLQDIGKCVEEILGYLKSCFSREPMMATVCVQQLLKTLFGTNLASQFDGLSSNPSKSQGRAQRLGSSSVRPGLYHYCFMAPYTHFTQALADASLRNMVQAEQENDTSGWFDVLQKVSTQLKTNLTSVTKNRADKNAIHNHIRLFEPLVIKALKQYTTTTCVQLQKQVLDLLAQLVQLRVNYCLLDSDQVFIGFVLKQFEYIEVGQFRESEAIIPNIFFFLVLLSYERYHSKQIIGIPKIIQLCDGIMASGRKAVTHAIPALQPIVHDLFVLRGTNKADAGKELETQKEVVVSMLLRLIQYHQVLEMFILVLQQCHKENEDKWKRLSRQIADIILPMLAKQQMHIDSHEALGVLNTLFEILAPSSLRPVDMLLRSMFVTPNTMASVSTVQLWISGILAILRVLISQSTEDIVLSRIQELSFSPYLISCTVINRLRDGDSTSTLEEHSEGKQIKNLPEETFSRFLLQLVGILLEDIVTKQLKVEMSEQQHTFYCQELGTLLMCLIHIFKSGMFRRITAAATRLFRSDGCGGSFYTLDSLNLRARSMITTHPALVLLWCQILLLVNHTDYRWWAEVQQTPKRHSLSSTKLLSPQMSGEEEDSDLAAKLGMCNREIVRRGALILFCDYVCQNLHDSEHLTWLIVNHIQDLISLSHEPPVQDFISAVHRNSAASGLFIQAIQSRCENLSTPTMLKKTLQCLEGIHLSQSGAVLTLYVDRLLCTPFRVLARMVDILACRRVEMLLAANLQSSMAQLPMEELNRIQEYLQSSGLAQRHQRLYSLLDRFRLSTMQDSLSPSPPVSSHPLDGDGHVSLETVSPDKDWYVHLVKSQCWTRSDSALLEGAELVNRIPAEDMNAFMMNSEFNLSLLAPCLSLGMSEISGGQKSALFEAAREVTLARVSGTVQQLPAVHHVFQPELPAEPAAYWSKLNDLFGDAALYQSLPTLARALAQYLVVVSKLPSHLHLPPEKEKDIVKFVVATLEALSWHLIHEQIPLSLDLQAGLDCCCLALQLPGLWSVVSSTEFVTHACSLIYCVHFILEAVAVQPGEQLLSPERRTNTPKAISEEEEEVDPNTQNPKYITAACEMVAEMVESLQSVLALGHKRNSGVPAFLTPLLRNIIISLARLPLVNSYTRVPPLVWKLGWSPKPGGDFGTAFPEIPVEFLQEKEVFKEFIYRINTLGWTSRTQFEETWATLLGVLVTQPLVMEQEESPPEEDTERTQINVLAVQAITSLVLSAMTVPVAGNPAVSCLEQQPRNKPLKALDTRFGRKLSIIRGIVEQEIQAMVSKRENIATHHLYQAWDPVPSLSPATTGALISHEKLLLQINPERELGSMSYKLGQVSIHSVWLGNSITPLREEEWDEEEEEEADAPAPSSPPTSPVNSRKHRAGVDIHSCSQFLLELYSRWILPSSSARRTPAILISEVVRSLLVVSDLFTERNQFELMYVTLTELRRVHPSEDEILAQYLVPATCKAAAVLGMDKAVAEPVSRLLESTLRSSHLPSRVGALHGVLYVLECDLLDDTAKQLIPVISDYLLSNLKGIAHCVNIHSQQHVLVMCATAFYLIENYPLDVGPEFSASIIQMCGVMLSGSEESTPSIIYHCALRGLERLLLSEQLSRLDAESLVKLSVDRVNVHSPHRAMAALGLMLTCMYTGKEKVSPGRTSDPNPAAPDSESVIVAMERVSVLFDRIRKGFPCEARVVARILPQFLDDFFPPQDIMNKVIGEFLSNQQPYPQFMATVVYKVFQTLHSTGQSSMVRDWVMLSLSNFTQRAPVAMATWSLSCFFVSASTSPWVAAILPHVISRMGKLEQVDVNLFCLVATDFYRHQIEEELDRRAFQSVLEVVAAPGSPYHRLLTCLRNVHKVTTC
# Pf apPOL inh: Pf-apPOL inhibitors, biochemical, fluorescence. Plasmodium falciparum apicoplast DNA polymerase (apPOL). Recombinant Pf-apPOL, molecular beacon fluorescence, 1.5 h. inhibition, % at 10 µM. 210,000 tested, 0.25% active
# * marks the source's active call; other numbers are inactive results; . = no result shown. Cut-off read from the data, not from the text of the source: active = inhibition above about 50%; inactive = the rest.
SMILES,mHTT-CaM PPI inh,Pf apPOL inh
Cc1cc(O)c(CN2CCN(C)CC2)c2c1C(=O)C(=Cc1cccnc1)O2,8,3
O=C(NCCc1c[nH]c2ccccc12)C(=O)NCCc1c[nH]c2ccccc12,1,4
Cc1cc(C(=O)Nc2sc3c(c2-c2nc4ccccc4s2)CCCC3)on1,-2,1
CC(=O)NC(c1ccc(Cl)cc1)c1cc([N+](=O)[O-])c2cccnc2c1O (stereo unspecified),100*,-47
Cc1ccc(O)c(N=C2C(=O)Nc3ccccc32)c1,56*,1
CCCNc1cc(N2CCC(CCC(=O)N(CC)CC)CC2)ncn1,10,-3
O=C1CSC(c2ccccc2)N1c1ccccc1 (stereo unspecified),0,-2
COC(=O)Nc1ccc(S(=O)(=O)N2CCC(C(=O)Nc3cccc(OC)c3)CC2)cc1,11,-3
CC(=O)N1/C(=C/c2ccc(N(C)C)cc2)C(=O)c2ccccc21,84*,-1
CCCn1c(=O)c(-c2nc(-c3ccc(Cl)c(F)c3)no2)c(O)c2ccccc21,5,1
Cc1cc(C)c2c(c1)[nH]c1nnc(SCC(=O)Nc3ccc4c(c3)OCCO4)nc12,35,4
COc1ccc([C@@H]2C[C@H](c3ccccc3)Oc3cc(OC)c(OC)c(OC)c32)cc1,18,-4
Cc1cc(C)c(C#N)c(=S)[nH]1,.,-9
CC(=O)NC(c1cccc(Cl)c1)c1cc(Cl)c2cccnc2c1O (stereo unspecified),100*,-3
COc1ccccc1N1CCN(C(C)C(=O)Nc2ccc(F)cc2)CC1 (stereo unspecified),8,-3
O=C(Nc1ccc(O)c(-c2nc3ccccc3o2)c1)c1ccc(Br)o1,1,-2
COC(=O)C1=CN(c2cc(C)cc(C)c2)c2cc(F)c(F)cc2S1(=O)=O,6,0
COc1ccc(NC(=O)C(c2cc3c(cc2[N+](=O)[O-])OCO3)N(C)Cc2ccccc2)cc1 (stereo unspecified),61*,-7
COc1ccccc1-n1cc(-c2ccccc2)nc1SCC(=O)Nc1ccc(F)cc1,57*,1
Cc1cccc(-c2nc(-c3ccc4c(c3)ncn4CCN3CCCC3)no2)c1,26,5
CC(C)n1c(C2CCN(C(=O)NCc3ccccc3)C2)nc2ccncc21 (stereo unspecified),4,-5
CC1=NN(c2ccc(I)cc2)C(=O)/C1=C/c1ccc(N(C)C)c([N+](=O)[O-])c1,11,-2
CC(=O)N(C)CC(=O)N1N=C(c2ccc(C)c(C)c2)CC1c1ccc(F)cc1 (stereo unspecified),39,0
CC(NC(=O)Nc1cccc(Cl)c1)c1ccccc1 (stereo unspecified),-3,-5
Cc1ccc(NC(=O)CN(C)S(=O)(=O)c2ccc3[nH]c4c(c3c2)CCCC4)nc1,43,-2
SMILES,mHTT-CaM PPI inh,Pf apPOL inh
O=C(NC(Nc1cccc([N+](=O)[O-])c1)C(Cl)(Cl)Cl)c1ccccc1[N+](=O)[O-] (stereo unspecified),14,-3
CC(=O)C(C)=NNC(=O)Cc1cccs1,.,-15
COc1cc(C(=O)Nc2nc3ccccc3n2C)cc(OC)c1OC,57*,-10
CC(C)N1C(=O)C(C)(C(=O)NCc2ccc(F)cc2)Oc2cccnc21 (stereo unspecified),-2,1
O=[N+]([O-])c1cccc(Nc2nc(-c3ccccn3)cs2)c1,48,-3
Cc1cc(C)cc(C(=O)N2CCCC(COc3cccc(C(=O)N4CCCC4)c3)C2)c1 (stereo unspecified),-6,-1
CN(C)c1ccc(/C=C/C=C/c2cccc[n+]2C)cc1,46,7
CC(C)C[C@@H](CO)N(Cc1ccccc1)S(=O)(=O)N(Cc1ccccc1)[C@@H](CO)CC(C)C,100*,-3
CCc1ccc(O)c(N=Cc2cc(C)ccc2O)c1,27,0
O=[N+]([O-])c1ccccc1CN1CCOCC1,2,3
COc1ccc(Nc2c([N+](=O)[O-])cc([N+](=O)[O-])c3cccnc23)cc1,14,-4
Cc1ccc([C@H]2C[C@H](n3cc(C4CC4)nn3)[C@@H](O)CN2Cc2cccs2)cc1,80*,-3
CCc1ccccc1NC(=O)C1c2cc(OC)c(OC)cc2C(=O)N2CCc3ccccc3C12 (stereo unspecified),63*,-2
CN1CCC(N(C)C(=O)c2cc3c(-c4ccccc4)nn(-c4ccccc4)c3s2)CC1,100*,-1
Nc1nc(-c2ccc(Cl)c(Cl)c2)nc2c1c(=O)oc1ccccc12,0,-4
Cc1ccc(OCc2nnc(SCC(=O)NCCc3ccccc3)n2-c2ccccc2)cc1C,1,4
O=S(=O)(Nc1cccc(F)c1)c1ccc(-c2ccccc2)cc1,79*,-4
O=C(Nc1ccccc1Br)N1CC2CCCN2c2ccccc21 (stereo unspecified),74*,2
O=C(Nc1ncn[nH]1)c1cccc(Br)c1,7,1
O=C1C(=Cc2ccc(-c3ccccc3[N+](=O)[O-])o2)C(=O)c2ccccc21,6,-3
Cc1cccc[n+]1C1C(c2ccc([N+](=O)[O-])cc2)C(C#N)=C(C(C#N)C#N)NC1(O)C1CC1 (stereo unspecified),1,-1
O=C(O)c1cc(N2C(=O)C=CC2=O)ccc1Cl,.,55*
